# Results as given in PubChem BioAssay (NCI).
# The panel holds about 83,000 compounds, 20% with a hit somewhere; the sample as a whole holds those more often.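 Step 1: grow cells in 96-well plates. Step 2: add test compound at a single concentration. Step 3: incubate 48 h. Step 4: record percent growth.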 Unmarked numbers belong to inactive results. Activity calls are given as the source filed them. Rule for the calls: active = growth percent below 10; inactive = the rest.
# Legend:
# Assay in all cases: NCI-60 one-dose screen, 48 h (100 = growth as untreated, 0 = no growth, -100 = all killed)
# HOP-92 NSCLC = settings: 10 µM unless noted
# MDA-MB-231 breast = settings: 10 µM unless noted
# RXF 393 renal = settings: 10 µM unless noted
# SNB-75 CNS = settings: 10 µM unless noted
# SNB-19 CNS = settings: 10 µM unless noted
# SK-MEL-5 melanoma = settings: 10 µM unless noted
# LOX IMVI melanoma = settings: 10 µM unless noted
# UO-31 renal = settings: 10 µM unless noted
# CAKI-1 renal = settings: 10 µM unless noted
# MOLT-4 leukemia = settings: 10 µM
# SR leukemia = settings: 10 µM
# OVCAR-4 ovarian = settings: 10 µM unless noted
# SK-OV-3 ovarian = settings: 10 µM unless noted
# MDA-MB-435 melanoma = settings: 10 µM unless noted
# SW-620 colon = settings: 10 µM unless noted
# HCT-116 colon = settings: 10 µM unless noted
# HCC-2998 colon = settings: 10 µM unless noted
# KM12 colon = settings: 10 µM unless noted
# NCI-H460 lung = settings: 10 µM unless noted
# T-47D breast = settings: 10 µM unless noted
Structure (SMILES),growth (HOP-92 NSCLC),growth (MDA-MB-231 breast),growth (RXF 393 renal),growth (SNB-75 CNS),growth (SNB-19 CNS),growth (SK-MEL-5 melanoma),growth (LOX IMVI melanoma),growth (UO-31 renal),growth (CAKI-1 renal),growth (MOLT-4 leukemia),growth (SR leukemia),growth (OVCAR-4 ovarian),growth (SK-OV-3 ovarian),growth (MDA-MB-435 melanoma),growth (SW-620 colon),growth (HCT-116 colon),growth (HCC-2998 colon),growth (KM12 colon),growth (NCI-H460 lung),growth (T-47D breast)
ClCCN(CCCl)C(c1ccccc1)c1ccc(Cl)cc1 (stereo unspecified),57.4%,75.7%,88.4%,81.8%,81.6%,54.9%,81.3%,104%,10.1%,-3.35% (active),5.67% (active),96.9%,109%,88%,51.6%,79.5%,68.6%,89.5%,,
C/C1=C/C(=O)O[C@@H]2C[C@@H](CC[C@H](C)/C=C\C=C\CC1)O[C@@](OCCc1ccccc1)([C@@H]1CSC(=O)N1)C2,-58.9% (active),11.8%,-77.1% (active),-62.8% (active),,-21.2% (active),4.46% (active),-62.5% (active),-74.3% (active),61.4%,41.3%,-4.5% (active),-32.3% (active),,59.3%,33.5%,55.9%,58.2%,21.6%,61%
CC[C@]12C=CCN3CC[C@@]4(c5ccc(OC)cc5N(C)[C@H]4[C@@](O)(C(=O)OC)[C@@H]1OC(=O)CCCN1CCN(CCCC(=O)O[C@@H]4[C@]5(CC)C=CCN6CC[C@@]7(c8ccc(OC)cc8N(C)[C@H]7[C@@]4(O)C(=O)OC)[C@@H]65)CC1)[C@@H]32,-63.3% (active),-89.6% (active),-88.5% (active),-94.3% (active),-93.9% (active),-95.9% (active),-89.1% (active),-88.8% (active),-97% (active),-62.9% (active),,-47.4% (active),-88.7% (active),,-81.9% (active),-84% (active),-86.6% (active),-73.9% (active),-80.3% (active),-68.3% (active)
CC(=O)O[C@@H]1C2=C(C)C3(CC3)[C@@](C)(O)C(=O)C2=C[C@@]1(C)CO,-21.1% (active),-2.64% (active),-89.6% (active),,7.37% (active),-86.1% (active),-25.2% (active),-51% (active),3.26% (active),5.2% (active),4.56% (active),,,-85% (active),4.27% (active),6.86% (active),-68.7% (active),0.46% (active),2.34% (active),7.72% (active)
Oc1ccc(Br)cc1CN1CCN(Cc2ccc(Cl)cc2)CC1,24.8%,49.2%,76.7%,51.5%,87.8%,-3.7% (active),19.7%,47.4%,59.5%,56.1%,22.7%,65.5%,101%,12.8%,73.1%,22.2%,,64.9%,93.1%,
O=C(O)C1(Br)CC12c1ccccc1-c1ccccc12 (stereo unspecified),100%,115%,99.5%,104%,104%,98.4%,96.1%,82.4%,,86%,88.9%,107%,101%,108%,111%,100%,106%,99.7%,111%,82.5%
COc1ccc(NP2(=O)OCC(C)(N)CO2)cc1 (stereo unspecified),94.8%,106%,104%,95.7%,105%,96.3%,89.4%,75.6%,,82.2%,88.7%,110%,103%,108%,105%,98.8%,109%,91.8%,108%,78.5%
COc1cc(CNCCc2ccc(Cl)cc2)cc(OC)c1O,60.6%,72.2%,66.3%,44.6%,75.6%,72.8%,70.7%,61%,58.4%,37.3%,14.5%,69%,82.7%,,64.1%,60.9%,83.2%,65.7%,83.3%,61.7%
